Assay results: PubChem BioAssay (NCATS)
Records with an inconclusive call do not appear. A call without a number means that no potency is given here. Activity calls are given as the source filed them. Calls follow the shape of the dose curve; as a rule, active = well fitted cell-killing curve with a large enough effect; inconclusive = small, poorly fitted or top-dose-only effect; inactive = no such curve, though single readings can be large or run the other way.

assay: qHTS of pediatric cancer cell lines to identify multiple opportunities for drug repurposing: Primary screen for Saos-2 cells (AID 1347097); conditions: Saos-2 viability, CellTiter-Glo ATP luminescence, 48 h; series mostly up to 46 µM; also: nearly all actives have a fitted effect of over 40% in size
Description: Drug repurposing or repositioning has been offered as a strategy for drug development in oncology programs. This approach has special potential for childhood cancers and other rare or orphan diseases, where the expected return on new drug development has been a disincentive to pharmaceuticals. […] In this project we exploit the poly-pharmacology of drugs to discover new indications via phenotypic screening of a panel of 19 well-characterized cell lines derived from solid tumors seen in children and adolescents. The goal is to identify approved drugs with previously unrecognized anticancer properties that has the potential to reveal new mechanisms and biological processes involved in carcinogenesis or drug resistance. We employed a titration-based paradigm (quantitative high-throughput screening or qHTS), where all compounds were tested at multiple concentrations for their effect on cell viability. Concentration-response curves (CRCs) were derived directly from the primary screen, and both potency and efficacy values were used to identify compounds with robust bioactivity profiles. We screened the NIH Chemical Genomics Center (NCGC) Pharmaceutical Collection (NPC) and Mechanism Interrogation Plate (MIPE) small molecule collections of approved and investigational compounds against these cell lines; and measured metabolically active cells after 48 hours of compound treatment as a proxy for cell viability. […] Assay Submitter: Nathalia J. Martinez, National Center for Advancing Translational Sciences, National Institutes of Health, Rockville, MD, USA; email: natalia.martinez@nih.gov Shen, M et al. Quantitative high-throughput phenotypic screening of pediatric cancer cell lines identifies multiple opportunities for drug repurposing. Oncotarget 2017 Dec 19;9(4):4758-4772. PMID 29435139.
The cells were obtained from University of North Carolina (UNC), Pediatric Preclinical Testing Program (PPT), and Coriell Institute (CI). qHTS cell viability assay: Cells were assayed in growth media at a density of 500-1,000 cells/well. Five microliters of cells were dispensed into 1,536-well, white, solid-bottom, TC-treated plates (Greiner Bio One) using a multidrop dispenser and incubated at 37 degrees C, 5% CO2, under a humidified atmosphere for 5 hours. Twenty-three nanoliters of compounds and controls (neutral control DMSO or positive control bortezomib at final concentration of 2.3 µM) were subsequently transferred by Kalypsys pintool. For primary screens, the MIPE collection was tested at 11-point dilutions (final concentrations range from 0.78 nM to 46 µM) and the NPC collection at 8-point dilutions (final concentrations range from 0.59 nM to 46 µM). Compounds tested in follow-up screens were assayed at 11-point dilutions. Cells were incubated for 48 hours, followed by addition of 3 µL of CellTiter-Glo (Promega). After a 15 min incubation at room temperature, samples were analyzed for luminescence intensity using a ViewLux High-throughput CCD imager equipped with clear filters.
Potency is read from the fitted curve at half-maximal effect.

| SMILES | Potency | activity change, negative = cytotoxic |
| --- | --- | --- |
| CO/N=C(\C(=O)N[C@@H]1C(=O)N2C(C(=O)O)=C(CSc3nc(=O)c(O)nn3C)CS[C@H]12)c1csc(N)n1 | inactive | – |
| O=S(=O)(O)c1cc(I)c(O)c2ncccc12 | inactive | – |
| Cn1c(=O)c2c(ncn2CC2OCCO2)n(C)c1=O | inactive | – |
| Nc1nc2c(ncn2CCC(CO)CO)c(=O)[nH]1 | inactive | – |
| O=C1NS(=O)(=O)c2ccccc21 | inactive | – |
| O=C1OC(OC(=O)c2cccnc2Nc2cccc(C(F)(F)F)c2)c2ccccc21 (stereo not given) | inactive | – |
| NC(=O)NNc1ccccc1 | inactive | – |
| CCCCC/C(C=O)=C\c1ccccc1 | 53.1 µM (active) | – |
| N[C@H]1C(O)O[C@H](CO)[C@@H](O)[C@@H]1O (stereo not given in full) | inactive | – |
| C[C@@H]1CC[C@@]2(OC1)O[C@H]1C[C@H]3[C@@H]4CC[C@H]5C[C@@H](O)CC[C@]5(C)[C@H]4CC(=O)[C@]3(C)[C@H]1[C@@H]2C | – | -14.3% [at 4.84 µM] (inactive) |
| CC[C@H]1CN2CCc3cc(OC)c(OC)cc3[C@@H]2C[C@@H]1C[C@H]1NCCc2cc(OC)c(OC)cc21 | 0.376 µM (active) | – |
| O=C(O)Cc1sc(-c2ccccc2)nc1-c1ccc(Cl)cc1 | inactive | – |
| Oc1cccc(O)c1 | inactive | – |
| COC(=O)C1=C(C)NC(C)=C(C(=O)OC)C1c1ccccc1[N+](=O)[O-] | inactive | – |
| CN1CCOC(c2ccccc2)c2ccccc2C1 (stereo not given) | inactive | – |
| CC(=O)Oc1c(C)c(C)c2c(c1C)CC[C@@](C)(CCC[C@H](C)CCC[C@H](C)CCCC(C)C)O2 | inactive | – |
| C[C@](N)(Cc1ccc(O)cc1)C(=O)O | – | -22.2% [at 4.84 µM] (inactive) |
| CC1CC(OC(=O)C(O)c2ccccc2)CC(C)(C)N1C (stereo not given) | inactive | – |
| CCn1cc(C(=O)O)c(=O)c2cnc(N3CCNCC3)nc21 | inactive | – |
| CN(C)CC[C@@H](c1ccc(Cl)cc1)c1ccccn1 | inactive | – |

| SMILES | Potency | activity change, negative = cytotoxic |
| --- | --- | --- |
| CCOc1nc2cccc(C(=O)O)c2n1Cc1ccc(-c2ccccc2-c2nn[nH]n2)cc1 | inactive | – |
| O=C(O)c1ccccc1O | inactive | – |
| CCCCCCCCCCCCCCCCCCOCC(O)CO (stereo not given) | inactive | – |
| CN1CCC[C@@H]1Cc1c[nH]c2ccc(CCS(=O)(=O)c3ccccc3)cc12 | inactive | – |
| CN(C)CCCO[C@@H]1[C@H]2OC(C)(C)O[C@H]2O[C@@H]1C(O)CO (stereo not given in full) | inactive | – |
| N[C@H](C(=O)O)c1ccc(O)cc1 | inactive | – |
| OCc1cc(C(O)CNCCCCCCOCCCCc2ccccc2)ccc1O (stereo not given) | inactive | – |
| CCCCC(CC)COC(=O)c1ccccc1O (stereo not given) | inactive | – |
| CC/C=C(\C(=O)N[C@@H]1C(=O)N2C(C(=O)OCOC(=O)C(C)(C)C)=C(COC(N)=O)CS[C@H]12)c1csc(N)n1 | inactive | – |
| COc1ccccc1O | inactive | – |
| Cc1ccc2nc(N)[nH]c(=O)c2c1Sc1ccncc1 | 13.3 µM (active) | – |
| CCCCN1CCCC[C@H]1C(=O)Nc1c(C)cccc1C | inactive | – |
| Cc1c(O)cccc1C(=O)N[C@@H](CSc1ccccc1)[C@H](O)CN1C[C@H]2CCCC[C@H]2C[C@H]1C(=O)NC(C)(C)C | 26.6 µM (active) | – |
| O=c1cc[nH]c(=S)[nH]1 | inactive | – |
| Nc1ccc(S(=O)(=O)Nc2nccs2)cc1 | inactive | – |
| CC(=O)Nc1ccc(/C=N/NC(N)=S)cc1 | inactive | – |
| CCCCN(CCCC)CCCOC(=O)c1ccc(N)cc1 | inactive | – |
| Cc1cc2c(cc1S(N)(=O)=O)S(=O)(=O)CCC2 | inactive | – |
| NCC(=O)CCC(=O)O | inactive | – |
| NC(=O)c1ncn([C@@H]2O[C@H](CO)[C@@H](O)[C@H]2O)c1N | inactive | – |
